# Data published in a collection of fitness landscapes (doi:10.1016/j.celrep.2020.107928).
# In all, about 81,000 sequences were measured (“one-hybrid fitness for binding parS DNA”: median about -0.17, highest 2% from about 0.51 on). The list comes from a sample in which the highest values are over-represented; it also holds similar and randomly drawn sequences.
# B1: Caulobacter ParB omega fusion; a variant is named by its letters at X, in order, B8GW30 (parent)
# chain: MESVVVGEPGMSEGRRGLGRGLSALLGEVDAAPAQAPGEQLGGSREAPIEILQRNPDQPRRTFREEDLEDLSNSIREKGVLQPILVRPSPDTAGEYQIVAGERAWRAAQRAGLKTVPIMVRELDDLAVLEIGIIENVQRADLNVLEEALSYKVLMEKFERTQENIAQTIGKSXSHVANXMRLLXLPDEVQSYLVSGELTAXHARAIAAAADPVALAKQIIEGGLSVRETEALARKAPNLSAGKSKGGRPPRVKDTDTQALESDLSSVLGLDVSIDHRGSTGTLTITYATLEQLDDLCNRLTRGI
# Variants of: B1
# Assay: one-hybrid fitness for binding parS DNA (scaled: cognate 1, non-cognate 0); higher = stronger binding
# Details: with parS DNA site
# How it was run: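 In E. coli USO, a HIS3 reporter with its site placed 19 bp from the promoter was used to select Caulobacter ParB variants randomised at four specificity codons. Growth lasted 48 hours at 37°C on histidine-free M9 containing 0.1 mM IPTG and 5 mM 3-AT. Fitness was taken as the log change in variant-to-wild-type read ratio from Illumina sequencing of pre- and post-selection plasmids, rescaled between the non-cognate and cognate sites.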
row,Variant,one-hybrid fitness for binding parS DNA
1,NVQI,≤ 0.2
2,QQQV,≤ 0.2
3,WSWS,≤ 0.2
4,QFTQ,≤ 0.2
5,VLWE,≤ 0.2
6,PVLP,≤ 0.2
7,RYDS,0.987
8,RYNS,0.872
9,RYND,0.213
10,RYNH,≤ 0.2
11,RYDD,≤ 0.2
12,RYDN,0.407
13,EDLC,≤ 0.2
14,ANQD,≤ 0.2
15,TARG,≤ 0.2
16,KMSG,≤ 0.2
17,RYES,0.975
18,RYEP,≤ 0.2
19,RYED,≤ 0.2
20,RYEF,0.236
21,RYEH,≤ 0.2
22,RYEG,0.901
23,RYEY,0.434
24,RYEN,0.348
25,RYEC,0.926

row,Variant,one-hybrid fitness for binding parS DNA
1,RYET,0.772
2,RYEM,0.275
3,RYEK,≤ 0.2
4,PNCQ,≤ 0.2
5,QNHC,≤ 0.2
6,RNEA,0.253
7,CLSL,≤ 0.2
8,SSKF,≤ 0.2
9,VNMC,≤ 0.2
10,RMAC,0.994
11,RMAF,0.253
12,RMFN,0.459
13,RMFR,≤ 0.2
14,RMAK,≤ 0.2
15,RMFC,0.966
16,MTRT,≤ 0.2
17,LSYV,≤ 0.2
18,LACS,≤ 0.2
19,RKDS,0.886
20,RKDP,≤ 0.2
21,RKNN,0.327
22,RKNH,≤ 0.2
23,RKDD,≤ 0.2
24,RKNS,0.766
25,QQTE,≤ 0.2

row,Variant,one-hybrid fitness for binding parS DNA
1,TVLW,≤ 0.2
2,QYWT,≤ 0.2
3,AHYS,≤ 0.2
4,RWAC,0.721
5,RWAP,≤ 0.2
6,RWFR,≤ 0.2
7,RWAH,≤ 0.2
8,RWFC,0.6
9,RWFM,≤ 0.2
10,HYMG,≤ 0.2
11,CCLT,≤ 0.2
12,HCNG,≤ 0.2
13,RVAD,≤ 0.2
14,RVAP,≤ 0.2
15,RVFC,0.972
16,RVFR,≤ 0.2
17,RVFF,0.303
18,RVAC,0.982
19,YKSS,≤ 0.2
20,DLKY,≤ 0.2
21,KPVK,≤ 0.2
22,RTRF,0.627
23,RTKF,0.734
24,RPKF,≤ 0.2
25,RTVF,≤ 0.2

row,Variant,one-hybrid fitness for binding parS DNA
1,RTDF,≤ 0.2
2,RTYF,0.259
3,RCKF,0.541
4,RSKF,0.35
5,RWHR,≤ 0.2
6,RPGM,≤ 0.2
7,VKLS,≤ 0.2
8,EMNC,≤ 0.2
9,QAGG,≤ 0.2
10,VSVK,≤ 0.2
11,LNGG,≤ 0.2
12,RVPD,≤ 0.2
13,RVPS,0.812
14,RVIS,0.981
15,RVIP,≤ 0.2
16,RVPP,≤ 0.2
17,RVID,≤ 0.2
18,PTIM,≤ 0.2
19,CNLM,≤ 0.2
20,LLRY,≤ 0.2
21,EDTE,≤ 0.2
22,RENG,0.302
23,RSNK,≤ 0.2
24,RDNG,≤ 0.2
25,RSDG,0.84

row,Variant,one-hybrid fitness for binding parS DNA
1,RCNG,0.966
2,RSNG,1
3,RSYR,≤ 0.2
4,RSDF,≤ 0.2
5,REDG,≤ 0.2
6,RSYG,0.991
7,RSYF,0.233
8,RPNG,≤ 0.2
9,YWPS,≤ 0.2
10,CLAE,≤ 0.2
11,SEHQ,0.354
12,DVPP,≤ 0.2
13,PLMI,≤ 0.2
14,HVLG,≤ 0.2
15,AYDG,≤ 0.2
16,RDDG,≤ 0.2
17,RCDG,0.959
18,RPDG,≤ 0.2
19,EYDG,≤ 0.2
20,SQTL,≤ 0.2
21,RKPC,0.488
22,RSIN,0.269
23,RKIC,0.811
24,RAPC,0.485
25,RKIF,≤ 0.2

row,Variant,one-hybrid fitness for binding parS DNA
1,RAIC,0.782
2,RPIC,≤ 0.2
3,RSIC,0.718
4,RCIC,0.906
5,RSIH,≤ 0.2
6,RAIM,0.209
7,RDIC,≤ 0.2
8,ARLT,≤ 0.2
9,THAD,≤ 0.2
10,PYVA,≤ 0.2
11,HQCG,≤ 0.2
12,HLKN,≤ 0.2
13,RHIN,≤ 0.2
14,RHIC,0.651
15,RHPC,0.367
16,RNVC,0.599
17,RNKC,0.917
18,RNKP,≤ 0.2
19,RNVR,≤ 0.2
20,RNVF,≤ 0.2
21,RNKD,≤ 0.2
22,IKLC,≤ 0.2
23,LQAE,≤ 0.2
24,IYHY,≤ 0.2
25,VEVT,≤ 0.2

row,Variant,one-hybrid fitness for binding parS DNA
1,NPKT,≤ 0.2
2,ITLC,≤ 0.2
3,ARFV,≤ 0.2
4,RIVG,0.946
5,RIVR,≤ 0.2
6,RIVF,0.378
7,RIKK,≤ 0.2
8,RIKG,0.959
9,RIKN,0.451
10,HGLV,≤ 0.2
11,DGHT,≤ 0.2
12,QIRE,≤ 0.2
13,RTPF,≤ 0.2
14,RTIC,0.912
15,RTIY,0.418
16,RTIM,0.279
17,RTPC,0.625
18,QSQK,≤ 0.2
19,CSYS,≤ 0.2
20,TQQS,≤ 0.2
21,RYDQ,0.223
22,RYNN,0.364
23,RYNP,≤ 0.2
24,RYDY,0.422
25,RYDC,0.949

row,Variant,one-hybrid fitness for binding parS DNA
1,RYNC,0.86
2,PYET,≤ 0.2
3,QEHT,≤ 0.2
4,KIRI,≤ 0.2
5,THLT,≤ 0.2
6,CDLR,≤ 0.2
7,NINA,≤ 0.2
8,RIDA,0.55
9,RINA,0.596
10,GNPS,≤ 0.2
11,RCND,≤ 0.2
12,VLGC,≤ 0.2
13,NLPL,≤ 0.2
14,PQIT,≤ 0.2
15,SCSQ,≤ 0.2
16,QQAG,≤ 0.2
17,RKPP,≤ 0.2
18,RKIH,≤ 0.2
19,RKIG,0.855
20,RKIN,0.322
21,RKPD,≤ 0.2
22,RKPG,0.552
